PMC5540273 (PLoS ONE, 2017)

System: MARK1
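Further: kd values determined as follow-up on hits from a single-replicate KINOMEscan panel screen.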

| SMILES | Kd |
| --- | --- |
| COc1cccc(NC(=O)Nc2ccc(C)c(-c3ccc(C(=O)Nc4ccncc4)cc3)c2)c1 [GSK1398474] | > 10000 nM |
| c1ccc(-c2ccnc3[nH]ccc23)cc1 [SB-693578] | > 10000 nM |
| Cc1ccccc1Cn1ccn2c(=O)cc(N3CCOCC3)nc12 [GSK2269905] | > 10000 nM |
| COc1ccc(-c2coc3ccc(-c4nnc(C)o4)cc23)cc1 | > 10000 nM |
| O=c1cc(N2CCOCC2)nc2n(Cc3ccccc3F)ccn12 [GSK2297428] | > 10000 nM |

System: T1, MEK5
T1 construct: gene MAP2K5

| SMILES | Kd |
| --- | --- |
| COc1cc2ncnc(Nc3cccc(Br)c3)c2cc1OC.Cl [GI230329] | 700 nM |
| Nc1ncnc2occ(-c3ccc4c(c3)CCN4C(=O)Cc3cc(F)ccc3F)c12 [GSK2645446] | 750 nM |
| COC(=O)C(NC(=O)NC1CCN(c2ccnc(Nc3ccc(F)cc3)n2)C1)c1ccccc1 (stereo not drawn) [GSK1379712] | 270 nM |
| CS(=O)(=O)CCNCc1nc(-c2ccc3ncnc(Nc4ccc(OCc5ccccc5)c(Cl)c4)c3c2)cs1.Cl [GW582764] | 700 nM |
| Cn1cncc1-c1cc2c(Nc3ccc(OCc4ccccc4)cc3)ncnc2cn1 [GW281179] | 140 nM |
| CS(=O)(=O)CCNCc1nc(-c2ccc3ncnc(Nc4ccc5c(cnn5Cc5ccccc5)c4)c3c2)cs1.Cl.Cl [GW569716] | 43 nM |
| CS(=O)(=O)Cc1ccc(Nc2nccc(-c3c(-c4cccc(NC(=O)C5CCCCC5)c4)nn4ncccc34)n2)cc1 [GSK350559] | 35 nM |
